Assay results from the supplement of paper PMC10849652.
Targets with a hit are over-represented here; the source holds about 8,800 in all. About 0.5% of all pairs of compound and target were hits. Values without a mark were called inactive.

Columns and labels:
Experiment in all cases: log2 fold change, soluble protein after heating vs DMSO (PISA); higher = thermal stabilisation; K562 lysate, 10 uM; active = over 0.2 and 3.5 SD of the protein, either way, in both replicates (recomputed)
[1] = compound: CN1CC[C@H](c2c(O)cc(O)c3c(=O)cc(-c4ccccc4Cl)oc23)[C@H](O)C1 [alvocidib]
Outline: (§1)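 Following dounce homogenisation of K562 pellets in PBS pH 7.4 with 1 mM MgCl2, crude extract at 1 mg/mL protein was incubated for 30 min with 10 μM compound. Aliquots were then heated for 3 min over 48°C-58°C and pooled, NP-40 was added to 0.5% at 4°C, and soluble protein was recovered as the supernatant at 21,000xg for 90 min. Channel-sum-equalised TMTpro 16plex LC-MS/MS quantified this protein. Each value, from duplicates, is a log-two fold change in thermal stability relative to solvent controls.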

[2] = compound: CN1CCc2c(c3ccccc3n2Cc2ccc(C(=O)NO)cc2)C1 [Tubastatin A]
Outline: as §1

[3] = compound: CNC(=O)C1=CC=CC=C1NC2=NC(=NC=C2Cl)NC3=C(C=C(C=C3)N4CCOCC4)OC
Outline: as §1

[4] = compound: CNC(=O)c1ccc(Nc2ncc(C(F)(F)F)c(NCc3nccnc3N(C)S(C)(=O)=O)n2)cc1 [defactinib]
Outline: as §1

[5] = compound: CNc1nc(-c2ccc3c(N)n[nH]c3c2)cc(N2C[C@@H](C(=O)NC3CCCCC3)CC[C@H]2C)n1
Outline: as §1

[6] = compound: COC(=O)N[C@@H](C)CNc1nccc(-c2cn(C(C)C)nc2-c2cc(Cl)cc(NS(C)(=O)=O)c2F)n1 [encorafenib]
Outline: as §1

[7] = compound: COC(=O)[C@H](CCSC)NC(=O)C1=C(C=C(C=C1)NC[C@H](CS)N)C2=CC=CC=C2
Outline: as §1

[8] = compound: COc1cc(Nc2ncc3c(n2)-c2ccc(Cl)cc2C(c2c(F)cccc2OC)=NC3)ccc1C(=O)O [alisertib]
Outline: as §1

[9] = compound: COc1cc2nc(-c3cc(F)ccc3O)nc(N[C@@H]3CNC[C@H]3C(C)(C)O)c2cc1OC
Outline: as §1

[10] = compound: COc1cc2ncnc(Nc3ccc(F)c(Cl)c3)c2cc1OCCCN1CCOCC1 [gefitinib]
Outline: as §1

[11] = compound: CS(=O)(=O)CCNCc1ccc(-c2ccc3ncnc(Nc4ccc(OCc5cccc(F)c5)c(Cl)c4)c3c2)o1 [lapatinib]
Outline: as §1

[12] = compound: CS(=O)(=O)N1CCN(Cc2cc3nc(-c4cccc5[nH]ncc45)nc(N4CCOCC4)c3s2)CC1 [pictilisib]
Outline: as §1

[13] = compound: C[C@@H](Oc1cc(-c2cnn(C3CCNCC3)c2)cnc1N)c1c(Cl)ccc(F)c1Cl [crizotinib]
Outline: as §1

[14] = compound: C[C@H](C1=CC=C(C=C1)C(=O)NC2=C3C=CNC3=NC=C2)N
Outline: as §1

[15] = compound: C[C@H](Nc1ncnc2nc[nH]c12)c1cc2cccc(Cl)c2c(=O)n1-c1ccccc1 [duvelisib]
Outline: as §1

[16] = compound: Cc1cc(Nc2cc(CN3CCOCC3)c3nc(C)c(Cc4ccc(Cl)cc4F)n3n2)n[nH]1 [gandotinib]
Outline: as §1

[17] = compound: Cc1cc(Nc2cc(N3CCN(C)CC3)nc(Sc3ccc(NC(=O)C4CC4)cc3)n2)n[nH]1 [tozasertib]
Outline: as §1

[18] = compound: Cc1ccc(-n2nc(C(C)(C)C)cc2NC(=O)Nc2ccc(OCCN3CCOCC3)c3ccccc23)cc1 [doramapimod]
Outline: as §1

[19] = compound: Cc1ccc(NC(=O)c2ccc(CN3CC[C@H](N(C)C)C3)c(C(F)(F)F)c2)cc1Nc1nccc(-c2cncnc2)n1 [bafetinib]
Outline: as §1

[20] = compound: Cc1cccc(CC(=O)N2CCc3c2ccc(-c2cn(C)c4ncnc(N)c24)c3F)n1
Outline: as §1

Chain of UniProt Q9NVU0 (Q9NVU0 whole entry, looked up): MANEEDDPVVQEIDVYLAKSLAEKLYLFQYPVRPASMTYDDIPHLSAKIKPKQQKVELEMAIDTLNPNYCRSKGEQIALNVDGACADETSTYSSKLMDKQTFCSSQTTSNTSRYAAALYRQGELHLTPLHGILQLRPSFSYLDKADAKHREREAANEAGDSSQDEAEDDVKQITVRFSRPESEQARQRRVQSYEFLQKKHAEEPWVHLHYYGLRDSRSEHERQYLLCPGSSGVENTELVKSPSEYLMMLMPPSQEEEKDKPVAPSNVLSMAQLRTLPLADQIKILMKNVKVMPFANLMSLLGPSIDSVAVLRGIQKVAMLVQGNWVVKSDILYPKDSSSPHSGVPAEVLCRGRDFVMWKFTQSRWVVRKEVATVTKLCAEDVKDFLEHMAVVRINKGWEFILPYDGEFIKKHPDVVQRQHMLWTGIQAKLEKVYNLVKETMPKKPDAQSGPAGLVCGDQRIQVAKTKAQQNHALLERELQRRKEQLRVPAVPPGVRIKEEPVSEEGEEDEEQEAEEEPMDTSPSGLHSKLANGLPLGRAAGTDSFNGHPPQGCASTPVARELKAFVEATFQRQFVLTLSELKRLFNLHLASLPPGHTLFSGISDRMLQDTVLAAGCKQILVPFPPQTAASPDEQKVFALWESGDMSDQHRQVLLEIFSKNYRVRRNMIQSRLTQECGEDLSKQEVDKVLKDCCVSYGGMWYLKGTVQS
Chain of UniProt Q13356 (Q13356 whole entry, looked up): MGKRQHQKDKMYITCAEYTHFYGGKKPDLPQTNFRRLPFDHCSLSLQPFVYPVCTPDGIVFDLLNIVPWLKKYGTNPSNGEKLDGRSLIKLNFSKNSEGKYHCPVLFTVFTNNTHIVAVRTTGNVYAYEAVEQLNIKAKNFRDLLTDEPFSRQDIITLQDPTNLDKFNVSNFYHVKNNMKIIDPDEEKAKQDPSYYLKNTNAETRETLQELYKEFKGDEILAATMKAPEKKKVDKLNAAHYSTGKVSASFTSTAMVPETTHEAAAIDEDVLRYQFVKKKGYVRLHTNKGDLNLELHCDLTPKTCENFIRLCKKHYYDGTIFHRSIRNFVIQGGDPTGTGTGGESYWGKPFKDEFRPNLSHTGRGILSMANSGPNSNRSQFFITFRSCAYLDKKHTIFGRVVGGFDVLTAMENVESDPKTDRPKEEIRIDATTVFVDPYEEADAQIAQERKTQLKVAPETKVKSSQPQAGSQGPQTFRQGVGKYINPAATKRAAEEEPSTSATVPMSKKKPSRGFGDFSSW
Chain of UniProt Q8NAV1 (Q8NAV1 whole entry, looked up): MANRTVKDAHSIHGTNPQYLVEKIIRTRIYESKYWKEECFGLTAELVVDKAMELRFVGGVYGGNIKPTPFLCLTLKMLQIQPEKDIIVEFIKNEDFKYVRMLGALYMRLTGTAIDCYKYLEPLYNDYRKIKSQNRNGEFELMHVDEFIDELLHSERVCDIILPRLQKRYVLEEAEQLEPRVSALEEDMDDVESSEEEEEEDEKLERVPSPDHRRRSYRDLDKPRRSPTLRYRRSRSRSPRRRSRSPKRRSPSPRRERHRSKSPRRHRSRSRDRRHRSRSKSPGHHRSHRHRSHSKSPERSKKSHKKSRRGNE
Chain of UniProt P67775 (P67775 whole entry, looked up): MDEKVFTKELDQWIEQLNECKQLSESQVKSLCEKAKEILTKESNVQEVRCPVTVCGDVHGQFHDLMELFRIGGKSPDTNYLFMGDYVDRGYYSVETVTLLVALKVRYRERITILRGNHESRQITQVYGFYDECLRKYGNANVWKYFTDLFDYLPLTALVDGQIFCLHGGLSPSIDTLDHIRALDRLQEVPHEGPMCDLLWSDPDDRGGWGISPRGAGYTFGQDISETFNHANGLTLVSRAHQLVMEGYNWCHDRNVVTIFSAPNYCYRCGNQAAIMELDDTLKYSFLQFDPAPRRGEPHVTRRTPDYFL
Chain of UniProt Q9NVM4 (Q9NVM4 whole entry, looked up): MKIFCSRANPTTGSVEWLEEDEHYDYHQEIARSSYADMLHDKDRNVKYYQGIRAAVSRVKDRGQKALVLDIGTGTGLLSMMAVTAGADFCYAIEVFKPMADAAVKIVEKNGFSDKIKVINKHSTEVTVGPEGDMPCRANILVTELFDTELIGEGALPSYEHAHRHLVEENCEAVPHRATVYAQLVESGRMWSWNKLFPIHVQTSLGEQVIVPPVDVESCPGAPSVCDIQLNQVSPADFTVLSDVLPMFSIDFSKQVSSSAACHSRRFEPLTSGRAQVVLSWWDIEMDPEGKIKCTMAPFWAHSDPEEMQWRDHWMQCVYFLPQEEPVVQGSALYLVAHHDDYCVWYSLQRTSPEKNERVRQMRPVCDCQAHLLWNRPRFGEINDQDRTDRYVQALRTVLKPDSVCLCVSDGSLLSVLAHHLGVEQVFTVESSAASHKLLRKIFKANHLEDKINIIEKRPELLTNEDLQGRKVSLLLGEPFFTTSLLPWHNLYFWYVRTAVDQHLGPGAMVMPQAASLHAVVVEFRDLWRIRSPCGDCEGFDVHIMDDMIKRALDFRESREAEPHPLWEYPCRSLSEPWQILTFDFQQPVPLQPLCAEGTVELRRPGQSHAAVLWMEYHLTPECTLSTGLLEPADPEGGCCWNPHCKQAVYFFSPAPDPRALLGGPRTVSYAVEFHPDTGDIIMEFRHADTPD
Chain of UniProt Q9Y446 (Q9Y446 whole entry, looked up): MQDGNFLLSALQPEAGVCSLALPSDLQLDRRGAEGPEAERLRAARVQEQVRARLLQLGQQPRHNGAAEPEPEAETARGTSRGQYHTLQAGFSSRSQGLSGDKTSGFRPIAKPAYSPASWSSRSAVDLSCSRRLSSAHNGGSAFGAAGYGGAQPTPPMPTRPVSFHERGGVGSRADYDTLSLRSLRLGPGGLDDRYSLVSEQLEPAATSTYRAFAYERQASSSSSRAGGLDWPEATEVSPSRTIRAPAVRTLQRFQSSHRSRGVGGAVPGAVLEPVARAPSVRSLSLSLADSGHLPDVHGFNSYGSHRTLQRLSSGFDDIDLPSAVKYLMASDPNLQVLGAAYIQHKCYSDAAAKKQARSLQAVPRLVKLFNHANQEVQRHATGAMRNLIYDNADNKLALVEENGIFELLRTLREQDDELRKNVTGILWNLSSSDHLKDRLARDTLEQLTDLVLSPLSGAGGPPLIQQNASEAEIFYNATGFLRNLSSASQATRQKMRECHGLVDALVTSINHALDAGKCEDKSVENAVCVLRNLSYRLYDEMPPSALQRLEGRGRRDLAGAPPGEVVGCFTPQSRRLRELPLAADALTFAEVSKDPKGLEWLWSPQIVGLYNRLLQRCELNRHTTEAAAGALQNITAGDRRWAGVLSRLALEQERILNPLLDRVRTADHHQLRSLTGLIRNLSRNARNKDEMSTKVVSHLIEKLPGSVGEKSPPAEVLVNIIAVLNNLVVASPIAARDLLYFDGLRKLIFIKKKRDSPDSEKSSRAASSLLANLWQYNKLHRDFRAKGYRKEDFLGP
Chain of UniProt Q86UU1 (Q86UU1 whole entry, looked up): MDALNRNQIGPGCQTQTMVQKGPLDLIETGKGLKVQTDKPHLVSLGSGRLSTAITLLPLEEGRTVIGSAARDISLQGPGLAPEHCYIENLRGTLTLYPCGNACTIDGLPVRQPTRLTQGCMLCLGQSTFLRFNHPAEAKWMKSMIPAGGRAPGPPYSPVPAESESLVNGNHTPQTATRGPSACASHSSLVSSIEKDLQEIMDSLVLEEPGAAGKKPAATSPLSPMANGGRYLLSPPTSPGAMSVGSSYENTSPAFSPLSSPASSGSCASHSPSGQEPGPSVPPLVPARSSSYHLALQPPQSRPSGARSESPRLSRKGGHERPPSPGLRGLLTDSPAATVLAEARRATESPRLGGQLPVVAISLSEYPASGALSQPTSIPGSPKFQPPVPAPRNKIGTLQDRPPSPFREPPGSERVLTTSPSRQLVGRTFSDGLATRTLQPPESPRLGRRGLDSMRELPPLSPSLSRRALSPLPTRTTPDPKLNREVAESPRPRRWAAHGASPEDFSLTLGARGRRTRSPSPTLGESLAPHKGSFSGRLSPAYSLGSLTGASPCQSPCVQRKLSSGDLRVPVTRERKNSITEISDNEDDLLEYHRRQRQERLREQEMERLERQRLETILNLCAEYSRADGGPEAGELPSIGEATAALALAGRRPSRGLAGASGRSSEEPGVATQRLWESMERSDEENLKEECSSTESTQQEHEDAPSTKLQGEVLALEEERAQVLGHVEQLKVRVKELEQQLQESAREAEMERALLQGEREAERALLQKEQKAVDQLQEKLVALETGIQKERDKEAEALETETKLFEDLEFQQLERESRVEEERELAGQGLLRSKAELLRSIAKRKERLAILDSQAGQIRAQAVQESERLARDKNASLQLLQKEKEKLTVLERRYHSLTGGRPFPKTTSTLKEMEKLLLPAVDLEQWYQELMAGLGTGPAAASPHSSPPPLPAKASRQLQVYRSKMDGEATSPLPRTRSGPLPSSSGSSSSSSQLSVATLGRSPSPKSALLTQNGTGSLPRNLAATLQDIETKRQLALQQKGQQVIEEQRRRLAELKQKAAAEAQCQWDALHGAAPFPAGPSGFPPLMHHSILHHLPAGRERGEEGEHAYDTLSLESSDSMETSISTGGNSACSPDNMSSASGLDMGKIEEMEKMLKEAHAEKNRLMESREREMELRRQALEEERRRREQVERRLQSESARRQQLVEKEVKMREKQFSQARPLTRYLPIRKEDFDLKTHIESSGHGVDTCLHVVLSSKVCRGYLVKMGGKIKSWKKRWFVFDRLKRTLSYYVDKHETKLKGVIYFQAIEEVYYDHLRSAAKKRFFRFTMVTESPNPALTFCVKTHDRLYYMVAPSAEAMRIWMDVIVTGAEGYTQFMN
Chain of UniProt Q9Y244 (Q9Y244 whole entry, looked up): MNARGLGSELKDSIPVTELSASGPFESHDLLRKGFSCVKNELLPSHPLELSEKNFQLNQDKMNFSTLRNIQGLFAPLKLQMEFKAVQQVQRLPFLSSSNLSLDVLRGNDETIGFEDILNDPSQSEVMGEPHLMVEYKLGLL

Target | log2 fold change [1] | log2 fold change [2] | log2 fold change [3] | log2 fold change [4] | log2 fold change [5] | log2 fold change [6] | log2 fold change [7] | log2 fold change [8] | log2 fold change [9] | log2 fold change [10] | log2 fold change [11] | log2 fold change [12] | log2 fold change [13] | log2 fold change [14] | log2 fold change [15] | log2 fold change [16] | log2 fold change [17] | log2 fold change [18] | log2 fold change [19] | log2 fold change [20]
PPIL2 (UniProt Q13356) | -0.006 | -0.1 | -0.006 | -0.024 | 0.056 | -0.004 | 0.036 | -0.018 | 0.027 | 0.005 | -0.034 | -0.014 | -0.037 | -0.011 | -0.047 | -0.019 | 0.047 | 0.043 | -0.022 | 0.054
PRKCSH (UniProt K7ELL7) | 0.048 | 0.073 | -0.026 | 0.006 | -0.013 | 0.048 | -0.002 | 0.018 | 0.083 | -0.12 | -0.009 | 0.028 | 0.061 | 0.181 | 0.1 | -0.047 | 0.062 | -0.044 | 0.031 | -0.019
PRMT7 (UniProt Q9NVM4) | 0.017 | -0.069 | 0.024 | -0.047 | 0.002 | 0.012 | 0.286 (active) | -0.015 | 0.007 | 0 | -0.006 | 0 | 0.025 | -0.014 | 0.035 | -0.045 | 0.039 | -0.025 | -0.01 | -0.008
PKP3 isoform 2 (UniProt Q9Y446) | -0.011 | -0.126 | 0.067 | 0.035 | 0.017 | 0.098 | 0.095 | 0.019 | 0.031 | -0.018 | -0.007 | -0.004 | 0.043 | -0.024 | -0.048 | 0.04 | -0.039 | 0.08 | -0.085 | 0.027
PPP2R5C isoform 4 (UniProt Q13362) | 0.059 | -0.014 | -0.022 | -0.01 | -0.08 | -0.03 | -0.047 | -0.036 | 0.009 | -0.007 | -0.05 | 0 | 0.015 | -0.051 | 0.213 | -0.034 | 0.025 | -0.11 | -0.077 | 0.055
PHLDB1 (UniProt Q86UU1) | -0.067 | -0.1 | -0.031 | 0.023 | 0.049 | -0.041 | -0.05 | 0.009 | -0.037 | 0.017 | -0.052 | 0.034 | -0.154 | -0.06 | -0.028 | 0.073 | -0.047 | 0.076 | -0.112 | 0.031
PRRC2A (UniProt P48634) | -0.006 | -0.014 | -0.001 | 0.046 | -0.012 | 0.048 | -0.044 | 0.016 | 0.005 | -0.008 | -0.02 | -0.017 | 0.06 | 0.011 | -0.001 | 0.007 | -0.013 | -0.073 | 0.031 | -0.058
PDE2A (UniProt O00408) | 0.038 | 0.275 | 0.044 | -0.24 | 0.028 | 0.11 | -0.019 | 0.014 | 0.048 | -0.01 | 0.005 | 0 | 0.074 | 0.05 | -0.042 | 0.138 | 0.049 | -0.057 | 0.051 | 0.041
POLR3E (UniProt Q9NVU0) | 0.011 | -0.08 | 0.009 | 0.02 | 0.009 | 0.004 | 0.104 | 0.024 | -0.003 | 0.009 | -0.014 | -0.001 | 0.003 | -0.001 | 0.01 | -0.028 | -0.011 | -0.001 | -0.018 | 0.013
PLEKHF1 (UniProt Q96S99) | -0.001 | -0.051 | 0.058 | -0.007 | -0.033 | -0.025 | -0.009 | -0.008 | -0.001 | 0.007 | -0.022 | -0.016 | -0.021 | -0.043 | 0.058 | 0.023 | 0.02 | 0.016 | 0.013 | 0.026
POLR2M (UniProt P0CAP2) | -0.002 | 0.031 | 0.021 | 0.037 | 0.035 | 0.33 (active) | -0.047 | -0.011 | 0.019 | 0.027 | -0.034 | -0.055 | 0.016 | -0.031 | 0.015 | 0.02 | 0.185 | 0.009 | -0.011 | 0.041
PPP2CA (UniProt P67775) | -0.062 | -0.018 | 0.026 | -0.064 | -0.019 | 0.128 | -0.374 (active) | -0.016 | -0.013 | -0.009 | -0.028 | -0.001 | 0.159 | 0.051 | -0.024 | -0.022 | -0.116 | -0.049 | 0.053 | 0.03
PRPF38A (UniProt Q8NAV1) | -0.178 | -0.068 | -0.147 | 0.013 | -0.004 | 0.115 | -0.009 | -0.044 | 0.013 | -0.017 | -0.001 | 0.039 | -0.248 | -0.399 (active) | 0.03 | 0.024 | -0.034 | 0.012 | -0.055 | 0.121
PHKG2 (UniProt P15735) | 0.107 | -0.044 | 0.268 | 0.001 | 0.033 | -0.039 | 0.056 | -0.045 | 0.192 | 0.03 | -0.07 | -0.069 | 0.166 | 0 | -0.008 | 0.061 | -0.051 | 0.031 | 0.015 | -0.107
POMP (UniProt Q9Y244) | 0.072 | -0.061 | 0.035 | 0.024 | -0.03 | 0.074 | -0.002 | -0.013 | -0.033 | -0.093 | 0.048 | 0.031 | -0.054 | 0.221 | 0.11 | -0.063 | 0.022 | 0.038 | 0.017 | -0.038
